Only some compounds are listed: those with a hit (about 1.7% of all), similar ones and a draw of the others.
GLP-1R inv ag = GLP-1 receptor (human) inverse agonism; P43220; HEK293 GLP-1R CRE-luciferase, luminescence, 24 h; GLP-1R form is constitutively active; Potency, µM (highest dose often 38.3 µM), for the others: top-dose activity change, negative = inhibition, most hits filed as inhibitors; hit rate 1.6% among 410,000; AID 624417; further: on the % scale 0 is the no-effect control and ±100 the full control effect; nearly all actives have a fitted effect of over 55% in size
Target sequence (P43220 whole entry, looked up): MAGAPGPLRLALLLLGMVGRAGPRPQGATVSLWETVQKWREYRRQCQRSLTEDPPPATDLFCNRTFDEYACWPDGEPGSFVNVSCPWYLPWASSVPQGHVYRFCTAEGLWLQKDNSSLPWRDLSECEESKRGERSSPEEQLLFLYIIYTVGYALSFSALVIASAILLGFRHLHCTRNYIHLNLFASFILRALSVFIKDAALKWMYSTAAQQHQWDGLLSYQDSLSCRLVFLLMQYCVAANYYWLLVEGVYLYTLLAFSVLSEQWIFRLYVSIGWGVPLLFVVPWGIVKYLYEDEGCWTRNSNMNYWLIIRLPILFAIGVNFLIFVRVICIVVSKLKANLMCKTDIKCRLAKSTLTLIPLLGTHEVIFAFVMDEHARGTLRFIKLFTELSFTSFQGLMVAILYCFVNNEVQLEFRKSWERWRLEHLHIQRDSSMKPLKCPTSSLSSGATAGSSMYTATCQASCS
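qHTS in 1536-well format: reporter HEK293 cells expressing constitutive GLP-1R activity in DMEM + 10% Nu serum, 24 hr with compounds at 37 deg C, luminescence read after 12 min with detection reagent.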
GLP-1R agonist = activates the human GLP-1 receptor. P43220. HEK293 GLP-1R CRE-luciferase, luminescence, 4-6 h; cells express a hypersensitive GLP-1R form. Potency, µM (doses to about 45.6 µM), inactives show top-dose activation, most hits filed as activators. hit rate 0.007% among 380,000. AID 624172; further: % of control where 0% means no effect
PTHR1 ag = activates the human parathyroid hormone receptor PTHR1; Potency, µM (highest dose often 115 µM), for inactives: at the highest dose activation, hits mostly activators; Q03431; HEK293 GP2 PTHR1 cells, GloSensor cAMP luminescence, 1 h; AID 743266; hit rate 0.075% among 410,000; further: nearly all actives have a fitted effect of over 55% in size
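HEK-293-derived GP2 cells expressing PTHR1 and a GloSensor cAMP reporter, 3,000/well, plated overnight, given luciferin plus IBMX (each 0.5 mM as added) for 1 h at 37 °C, then compound for 1 h at 37 °C. Luminescence was read after 15 min at room temperature.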
HEK293 tox = cytotoxicity counter-screen for GLP-1 receptor inverse agonists; AID 624418; HEK293 cAMP-luciferase reporter cells, luminescence, 24 h; hit rate 0.13% among 410,000; Potency, µM (highest dose often 38.3 µM), inactives show top-dose activity change, negative = inhibition, actives largely listed as inhibitors;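 further: loss of luciferase light is scored as toxicity; on the % scale 0 is the no-effect control and ±100 the full control effect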
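Here, cytotoxicity is scored as loss of luminescence. The MLSMR collection was tested on cells seeded in medium containing 10% Nu serum, with a 24 hr compound exposure preceded by 12 hours of culture.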
* hit, by the source's call; i = inactive; ? = inconclusive; nt = no result given; [ ] = dose if it differs, or a comment. The call rests on the fitted dose curve; in most records, active means well fitted curve in the direction sought with a large enough effect; inconclusive means small, poorly fitted or top-dose-only effect, or another doubt; inactive means no such curve, though single readings can be large; an effect the other way counts as inactive or inconclusive. Potency means the concentration at half of the fitted maximal effect.

SMILES	GLP-1R inv ag	GLP-1R agonist	PTHR1 ag	HEK293 tox
O=C(O)c1cc2nc(C3CC3)cc(C(F)(F)F)n2n1	5.5%	-1.9%	?	2.9%
CC(CCc1ccccc1)NC(=O)Cc1ccc([N+](=O)[O-])cc1 (configuration not stated)	-25.6%	-3.5%	i	3.5%
Cc1ccc(OCC(=O)Nc2ccc(S(=O)(=O)N(C)C3CCN(C)CC3)cc2)c(C)c1	2.24µM*	11.7%	i	-16.3%
Cc1c(C(=O)N(Cc2ccc(N(C)C)cc2)CC2CCCO2)oc2ccccc12 (configuration not stated)	10µM*	30.0%	-17.4%	1.1%
O=C(/C=C/NNC(=O)c1ccccc1)c1ccccc1	?	-4.0%	-17.4%[57.5 µM]	3.16µM*
C=CCn1c(SCC(=O)Nc2c(C)n(C)n(-c3ccccc3)c2=O)nc2sc(C)c(C)c2c1=O	4.4%	9.5%	i	-3.1%
CC1(C)S[C@H]2C(NC(=O)[C@@H](N)c3ccc(O)cc3)C(=O)N2[C@@H]1C(=O)O (some centres not stated)	nt	0.0%	nt	nt
O=C(Nc1ccc2c(c1)CCC2)c1cc(S(=O)(=O)N2CCN(c3ccccc3)CC2)ccc1Cl	-22.8%	-12.7%	i	-9.8%
Cc1cccn2c(=S)[nH]nc12	0.3%	-7.2%	-8.4%	0.7%
Cc1ccc(Cc2nc3ccccc3nc2SCC(=O)N2CCCCC2C)cc1 (configuration not stated)	10µM*	-4.8%	-35.1%	-6.9%
CCOc1ccc2oc(C(=O)NC3CC(C)(C)NC(C)(C)C3)c(C)c2c1	10µM*	-0.8%	i	1.3%
Cc1cc(NC(=O)CC(CN(C)S(=O)(=O)c2ccccc2)c2ccccc2)no1 (configuration not stated)	10µM*	-7.4%	-83.3%	-5.4%
COc1cc(Br)ccc1C1C(C(=O)Nc2ccc(C)cc2C)=C(C)Nc2nnnn21 (configuration not stated)	?	nt	i	-4.5%
CCc1ccc(NC(=O)CSc2nnc(CNC(=O)c3cccs3)o2)cc1	9.8%	0.2%	i	5.1%
CC1(C(=O)NS(=O)(=O)c2cccc(OC(F)F)c2)CCN1C(=O)CCc1cccs1 (configuration not stated)	-19.9%	-7.6%	-1.6%	4.0%
CC1=C(C(=O)NCCc2ccc(Cl)cc2)C2(CCCCC2)OC1=O	-26.9%	nt	i	-7.7%
CNc1ccccc1C(C)(C)c1cc(-c2cccc(OC)c2)no1	7.08µM*	6.6%	-20.2%	-11.3%
O=C(Cn1cnc2c(NCc3ccccc3)ncnc21)N1CCN(c2ccccn2)CC1	11.4%	6.3%	i	3.9%
Cc1ccc(-c2cc(=O)c3cc(F)ccc3[nH]2)cc1	-16.0%	0.6%	-35.9%	-0.3%
Cc1cc(N2CCN(C)CC2)nc2ccc(NC(=S)NCCN3CCc4ccccc4C3)cc12	?	21.3%	-8.7%	-17.4%
COC(=O)c1cc(=O)n(Cc2ccco2)c(=Nc2ccc(F)c(Cl)c2)s1	2.82µM*	-11.8%	-36.5%	-15.3%
Cc1ccc([N+](=O)[O-])cc1N(CC(=O)Nc1ccc(S(=O)(=O)Nc2cccc(C(F)(F)F)c2)cc1)S(C)(=O)=O	1µM*	-19.6%	-47.6%	?
O=c1[nH]c(C2CCN(S(=O)(=O)c3cccc(C(F)(F)F)c3)CC2)nc2c1nnn2Cc1cccc(F)c1	7.94µM*	6.1%	i	?
CCCCCCCCCCCCCCCCCC(=O)OCCO	nt	5.6%	nt	nt
CCN1CCN(C(=O)/C=C/c2ccc(C)o2)CC1	6.1%	-11.7%	-4.5%	2.9%
SMILES	GLP-1R inv ag	GLP-1R agonist	PTHR1 ag	HEK293 tox
Cc1nn(-c2ccccc2)c(C)c1C(=O)NCc1ccc(F)cc1	1.4%	-0.3%	i	-12.0%
COc1ccccc1C1CC(c2ccccc2)Nc2ncnn21 (configuration not stated)	0.0%	16.4%	i	5.4%
O=C(Nc1ccc2ccccc2c1)c1onc2c1CCCC2	8.91µM*	-0.7%	-36.9%[57.5 µM]	-4.5%
O=C(NC1CCOc2ccccc21)C1CCCC1 (configuration not stated)	-25.4%	9.7%	i	4.5%
CC/C(Cc1ccccc1)=N/NC(=O)CNC(=O)c1ccc(Cl)cc1Cl	0.9%	-3.2%	i	-13.1%
O=C(CN1CCN(S(=O)(=O)/C=C/c2ccccc2)CC1)NCC(F)(F)F	-3.4%	5.3%	-16.0%	-3.2%
c1ccc(OCCNc2nc(NCC3CC3)nc3ccsc23)cc1	8.91µM*	-2.5%	-44.1%	-10.0%
COc1ccc(C(=O)N/N=C/c2ccccc2OC(=O)c2ccccc2)cc1	10µM*	?	i	-3.6%
O=C(CN1C(=O)NC2(CCCC2)C1=O)Nc1cc(Cl)ccc1N1CCOCC1	2.6%	9.7%	i	-6.0%
COc1ccccc1C(C[N+](=O)[O-])c1c[nH]c2ccccc12 (configuration not stated)	10µM*	5.4%	i	-22.6%
Cc1cccc(NNC(=O)C(=O)NNc2cccc(C)c2)c1	?	-4.3%	i	-15.8%
CCOC(=O)c1ccc(NC(=O)C2(c3ccc(OC)cc3)CCCC2)cc1	5.01µM*	1.9%	-25.1%[57.5 µM]	-15.6%
CCN1CCN(c2ccc(S(=O)(=O)N3CCOCC3)cc2NC(=O)C(C)Oc2cccc(Cl)c2)CC1 (configuration not stated)	?	29.6%	-67.8%	0.0%
Cc1nnc(NC(=O)c2ccc3ccccc3c2)o1	11.2µM*	2.4%	-24.2%[57.5 µM]	-17.5%
CCCc1cc(C(=O)Nc2cccc3ccccc23)n(C)n1	?	18.2%	-2.0%	-7.9%
Cc1ccc(OCCCCCCN2CCNCC2)cc1	2.24µM*	13.9%	-22.4%	-25.3%
c1ccc(-c2nc3ccccc3n2C(c2ccccc2)c2nc3ccccc3[nH]2)cc1 (configuration not stated)	-22.4%	nt	-62.7%	-13.0%
O=[N+]([O-])c1cc(-c2csc(NCCc3nc4cc(Cl)c(Cl)cc4n3CCCO)n2)ccc1Cl	14.1µM*	-0.2%	-36.5%	?
CSc1ccccc1C(=O)N1CCc2ccc(NC(=O)c3ccccn3)cc2C1	?	2.6%	-36.3%	1.4%
Cc1ccc([C@H]2C(C(=O)O)=CC[C@@H](c3ccc(Cl)c(Cl)c3)N2S(=O)(=O)c2ccc(C)cc2)cc1	10µM*	-2.0%	-11.5%	-11.2%

Screens (PubChem BioAssay)
